From PubChem BioAssay AID602431 (Southern Research Specialized Biocontainment Screening …, 2012)
Results with a measured potency or affinity are listed apart. Inconclusive results are not listed. Unmarked numbers belong to inactive results. How the calls were made is not given here.

Assay: Vero cell cytotoxicity, cytotoxicity control for M. tuberculosis inhibitor project, purified and synthesized samples, set 8 (AID 602431)
Settings: series mostly up to 100 µM; viability: at the top concentration

SMILES | viability
COCCNC(=O)CSc1nc2ccccc2c(=O)[nH]1 | 91.8%
O=C(CSc1nc2ccccc2c(=O)[nH]1)NC1CCOCC1 | 87.4%
CC(C)CCNC(=O)CSc1nc2c(c(=O)[nH]1)CCCC2 | 89.3%
O=C(c1ccc(CNc2c(N3CCOCC3)c(=O)c2=O)cc1)N1CCN(c2ccccc2)CC1 | 99.7%
O=C(NCc1ccc(C(=O)N2CCN(c3ccccc3)CC2)cc1)NC1CCCCC1 | 99.6%
O=C(c1ccc(CNc2c(N3CCCC3)c(=O)c2=O)cc1)N1CCN(c2ccccc2)CC1 | 97.1%
O=C(c1ccc(CNc2c(N3CCOCC3)c(=O)c2=O)cc1)N1CCC(c2ccccc2)CC1 | 94.5%
COC(=O)C(Cc1ccccc1)NC(=O)CSc1nc2ccccc2c(=O)[nH]1 (configuration not stated) | 96.1%
CC(C)CCNC(=O)CSc1nc2ccccc2c(=O)[nH]1 | 88.2%
O=C(CSc1nc2c(c(=O)[nH]1)CCC2)NC1CCCCC1 | 95.9%
CC(C)CCNC(=O)CSc1nc2c(c(=O)[nH]1)CCCCC2 | 93.8%
O=C(CSc1nc2c(c(=O)[nH]1)CCCC2)NC1CCCCC1 | 85.2%
